Measured values reported in PubChem BioAssay AID778 (Sanford-Burnham Center for Chemical Genomics, 2007).
Among all 96,000 compounds or so, about 20,000 (21%) were called active.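 The calls were made as follows: active = CYP2C19 inhibition above a set limit at 5 µM in the primary screen (cut at about 50% in these data); inactive = the rest.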 Not all results are given here.

molecular target: Cytochrome P450 2C19 (Homo sapiens) (UniProt P33261); test: blockers of cytochrome P450 2C19 activity – biochemical, luminescence, ADME assay, primary screen (AID 778); settings: CYP2C19 Supersomes, luciferin-H EGE luminescence, 30 min; at 5 µM; stronger effect = higher value;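 also: plate controls were negative control wells for no effect and 2.5 mM tranylcypromine positive control for full effect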
Sequence (P33261 whole entry, looked up): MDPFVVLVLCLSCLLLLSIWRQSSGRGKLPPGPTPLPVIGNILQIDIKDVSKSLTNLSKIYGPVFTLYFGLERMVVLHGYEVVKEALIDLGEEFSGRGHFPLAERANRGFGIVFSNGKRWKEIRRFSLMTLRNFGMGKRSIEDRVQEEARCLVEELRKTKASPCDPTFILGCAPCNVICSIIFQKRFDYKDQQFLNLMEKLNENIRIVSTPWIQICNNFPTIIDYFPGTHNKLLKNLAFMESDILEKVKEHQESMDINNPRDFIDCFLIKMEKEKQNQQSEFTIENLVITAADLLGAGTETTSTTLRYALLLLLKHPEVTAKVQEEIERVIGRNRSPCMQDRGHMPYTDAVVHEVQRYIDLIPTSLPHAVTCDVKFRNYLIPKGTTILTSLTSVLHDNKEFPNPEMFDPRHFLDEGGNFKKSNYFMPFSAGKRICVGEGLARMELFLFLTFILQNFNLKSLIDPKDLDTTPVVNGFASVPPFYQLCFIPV

Compound | inhibition
Cc1ccc(-n2nc(-c3ccco3)cc2C(=O)NCc2cccnc2)cc1 | 16.2% (inactive)
CCN1C(=O)/C(=C\N2CCOCC2)SC1=S | 10.7% (inactive)
O=C1C=C(NCCNc2c(F)c(F)c(CO)c(F)c2F)CCC1 | 4.9% (inactive)
CCOC(=O)C1CCCCN1Cc1ccc(OC)c(OC)c1OC (stereo not drawn) | 58.1% (active)
CCc1nc(C)cn1S(=O)(=O)c1cc(OC)c(C)cc1C | 45.7% (inactive)
O=C(CC(NS(=O)(=O)c1ccc(Cl)cc1)c1ccco1)NC1CCCC1 (stereo not drawn) | 62.5% (active)
O=C(OCc1cc2ccccc2[nH]c1=O)c1cccnc1 | 25.1% (inactive)
Cc1ccc(C)n1-c1ccncc1 | 56.5% (active)
O=C(CCCC(=O)N(CC(=O)NC1CCCC1)Cc1ccccc1Cl)Nc1ccccn1 | 77.5% (active)
O=C(O)CC(c1ccccc1)n1cnnn1 (stereo not drawn) | -12.4% (inactive)
CC(C)c1ccc(-c2nn[nH]n2)cc1 | 25.4% (inactive)
CN1CC(c2ccccc2)C2(COc3ccccc3C2=O)C12C(=O)Nc1ccccc12 (stereo not drawn) | 46.7% (inactive)
C=CCN1C(=O)C(O)(CC(=O)c2ccc(Cl)cc2)c2ccccc21 (stereo not drawn) | 89.1% (active)
Cc1cccc(CSc2nnc(NC(=O)CSc3nnc(C)s3)s2)c1 | 20.2% (inactive)
CCCN(CCC)CCNC(=O)c1cc2c(C)nc3ccccc3c2o1 | -9.3% (inactive)
Cc1ccc(SCC(=O)NC(=O)NCc2ccco2)c(C)c1 | 27% (inactive)
Cc1ccc(C)c(NC(=O)c2ccc(OC(=O)c3ccco3)cc2)c1 | 4.9% (inactive)
CS(=O)(=O)N1CCN(c2cccc(Cl)n2)CC1 | 46.3% (inactive)
O=C(Nc1cnn(Cc2ccc(Cl)cc2)c1)C1CCCC1 | 84.8% (active)
O=C(CC1(O)C(=O)N(CN2CCOCC2)c2ccccc21)c1ccccc1 (stereo not drawn) | 12.7% (inactive)
O=C(Cc1cccc2ccccc12)Nc1ccc2oc(-c3ccccc3)nc2c1 | 5.7% (inactive)
CCOc1ccc(Cn2nnc(C(=O)Nc3ccc(OC)cc3OC)c2N)cc1 | -21.9% (inactive)
CC(C)c1cc(C(=O)O)n[nH]1 | -11.8% (inactive)
COc1cccc(/C=N\Nc2nncc(-c3ccccc3)n2)c1 | -7% (inactive)
c1ccc(CCN2CN=C(Nc3nc4ccccc4o3)NC2)cc1 | 29.5% (inactive)

Compound | inhibition
CCCCC(=O)N/N=C(\C)CC(=O)Nc1cc(Cl)ccc1OC | 6.1% (inactive)
N#Cc1ccc(CSc2nnc(-c3ccccn3)n2-c2ccc(Cl)cc2)cc1 | 18.3% (inactive)
O=C(Nc1ccc(F)c(Cl)c1)C1CCN(S(=O)(=O)c2cccnc2)CC1 | 41.7% (inactive)
CCOC(=O)CSc1nnc(-c2cccc(Br)c2)o1 | 28.9% (inactive)
CCOC(=O)Cn1c(CN(Cc2ccccc2)Cc2ccccc2)nc2c1c(=O)[nH]c(=O)n2C | 16.4% (inactive)
CCCC(=O)N1c2ccccc2NC2=C(C(=O)CCC2)C1c1ccc(F)cc1 (stereo not drawn) | 48.1% (inactive)
O=C1CCN(C(=O)Nc2ccccc2)N1 | -3.2% (inactive)
O=C1c2ccccc2-c2ncnc3c(N4CCOCC4)cc(N4CCOCC4)c1c23 | 29.6% (inactive)
CCCN1CCN(C(=O)Cn2ncc3ccccc32)CC1 | 12.6% (inactive)
COC(=O)C(C)Oc1ccc2c(-c3cccc([N+](=O)[O-])c3)cc(=O)oc2c1 (stereo not drawn) | 28.8% (inactive)
CC1=CC(C)(C)N(C(=O)CSc2nccn2C)c2cc(C)ccc21 | 82.8% (active)
CC(=O)Oc1cccc(N2C(=O)CC(Nc3ccc(N4CCOCC4)cc3)C2=O)c1 (stereo not drawn) | 18.5% (inactive)
CCOc1ccccc1N=C1NC(=O)CS1 | -12.1% (inactive)
O=C(CSc1nc(C2CC2)nc2ccccc12)Nc1ccc2c(c1)OCCO2 | 19.7% (inactive)
O=C(CC12CC3CC(CC(C3)C1)C2)Nc1ccc2c(c1)COC2=O | 12.8% (inactive)
O=C1c2ccccc2C(=O)N1CC1c2ccccc2CCN1S(=O)(=O)c1ccccc1 (stereo not drawn) | 36.9% (inactive)
Cc1cccc(-n2ncc3c(N4CCc5ccccc54)ncnc32)c1 | 6.2% (inactive)
CC1=NN(Cc2ccccc2)C(=O)/C1=C/c1ccc(N(C)C)cc1 | 10.1% (inactive)
N#CCCN(CCC#N)c1nnc(-c2ccccc2)s1 | 29% (inactive)
Cn1nnnc1SCC(=O)Nc1ccccc1C(=O)NC1CC1 | -4.1% (inactive)
CCc1ccc(NC(=O)CS(=O)CC(=O)NCCCc2ccccc2)cc1 (stereo not drawn) | 2.7% (inactive)
CCSc1ccccc1C(=O)NCc1ccc(OC)cc1 | 96.2% (active)
Cc1no[n+]([O-])c1COc1ccccc1/C=C1\NC(=S)NC1=O | 20.6% (inactive)
O=C(CSc1nc2ncccc2[nH]1)Nc1ccc2c(c1)OCCO2 | 82.3% (active)
Cc1ccc(-c2noc(CSc3nnc(-c4ccncc4)n3-c3ccc(F)cc3)n2)cc1 | 58.3% (active)

Compound | inhibition
CCC1CCCCN1CCCNC(=O)Cn1nc(-c2ccccc2)ccc1=O (stereo not drawn) | -1.3% (inactive)
CCCCNC(=O)CCNC(=O)c1ccc(C(C)(C)C)cc1 | 31.5% (inactive)
COC(=O)CCNc1ccc2c(c1)OCCO2 | 24.9% (inactive)
CN1CCCc2cc(C#N)c(=O)[nH]c21 | 10.9% (inactive)
CCCCN(C)C(=O)C1CCN(Cc2ccccn2)CC1 | -6.2% (inactive)
C=C(Br)Cn1c(CCCC)nc2ccccc21 | 63.8% (active)
ON=C1/C(=N\O)CC2(C/C1=N/O)OCCO2 | -10.5% (inactive)
C=CCn1c(N)c(C(=O)OCC(C)C)c2nc3ccccc3nc21 | 18.5% (inactive)
COCCn1c(C)cc(C(=O)CSc2ncnc3sc4c(c23)CCC4)c1C | 57.5% (active)
COc1ccc(S(=O)(=O)N2CCC(C(=O)N3CCc4ccccc4C3)CC2)cc1OC | 53.6% (active)
CC(C)(C)OC(=O)c1c(N)n(CCCN2CCCC2=O)c2nc3ccccc3nc12 | -3.9% (inactive)
Cc1ccc(-c2nn(C(C)(C)C)c3ncnc(N)c23)cc1 | 38.5% (inactive)
C=CCCC(=O)Nc1nc(C)c(-c2csc(Nc3ccc(Cl)cc3)n2)s1 | 56.4% (active)
COc1ccc(-c2n[nH]c(C)c2-c2ccc(OC)c(OC)c2)c(O)c1 | 98.5% (active)
COCCn1c(C)cc(C2=NNC(=Nc3ccc(F)cc3)SC2)c1C | 20.2% (inactive)
O=C1/C(=C/c2cccs2)CCc2ccccc21 | 87.6% (active)
CCOc1ccc(C2C(C(=O)O)c3ccccc3C(=O)N2CCN2CCOCC2)cc1 (stereo not drawn) | -12.7% (inactive)
O=C(Nc1ccc(Br)c2cccnc12)c1ccc(Cn2cc([N+](=O)[O-])cn2)o1 | 20.2% (inactive)
Cc1nc(C)c(C(=O)Nc2cccc(C)c2C)o1 | -14.2% (inactive)
COc1ccc(NC(=O)ON=C2c3ccccc3-c3ccccc32)cc1 | 11.6% (inactive)
CNC(=O)n1ccc(C(=O)N2CCCCC2)n1 | -16.6% (inactive)
COc1ccc(NC(=O)Nc2cccc3cccnc23)cc1 | 31% (inactive)
Cc1cccc(NC(=O)C2CCN(S(=O)(=O)c3cccc4cccnc34)CC2)c1 | 40.7% (inactive)
Cc1cc(C)cc(NC(=O)N2CCC(NC(=O)c3ccc(F)cc3)CC2)c1 | -9.5% (inactive)
O=C(NCC1CCCO1)C(C(=O)c1ccccc1)n1cc(Cl)ccc1=O (stereo not drawn) | -6.7% (inactive)

Compound | inhibition
O=C(O)C1CCCN1S(=O)(=O)c1ccc2c(c1)CCC2 (stereo not drawn) | -10.4% (inactive)
COc1ccc(N2C(=O)c3cccc4cccc(c34)C2=O)nn1 | -8.5% (inactive)
O=C(Nc1ccccc1-c1nnn(CC(=O)N2CCN(c3ccccc3)CC2)n1)c1cccs1 | 47.5% (inactive)
O=C(N/N=C/C=C/c1ccccc1)C1CC1(c1ccccc1)c1ccccc1 (stereo not drawn) | -19.2% (inactive)
O=C(NC1CCCCC1)c1ccc2c(=O)n(CC3CCCO3)c(=O)[nH]c2c1 (stereo not drawn) | 0.4% (inactive)
Cc1cccc(N2CCN(C(=O)CN(C)S(=O)(=O)c3ccc4c(c3)CCC(=O)N4)CC2)c1C | 6.3% (inactive)
Cn1c2c(c(=O)n(C)c1=O)C(c1ccc(O)cc1)Nc1ccccc1O2 (stereo not drawn) | 2% (inactive)
CCCCNC(=O)C1CCCNC1=O (stereo not drawn) | -19% (inactive)
CCCCN(CCCC)C(=O)CCS(=O)(=O)c1ccc2c(c1)n(C)c(=O)c(=O)n2C | 3.1% (inactive)
CC(C)(C)Oc1ncc(Br)c(OC(C)(C)C)n1 | -12.1% (inactive)
CCOc1cccc(C(=O)Nc2nnc(-c3cccs3)s2)c1 | 2.2% (inactive)
Cc1ccccc1-c1nc(CS(=O)(=O)CC(=O)N2CCc3ccccc3C2)c(C)o1 | 69.4% (active)
Cc1cc(NC(=O)Nc2ccccc2)n(-c2ccccc2)n1 | 29.8% (inactive)
CC(=O)Nc1cccc(Oc2cc(C#N)c(C#N)cc2N2CCOCC2)c1 | 5.2% (inactive)
CCSc1nnc(NC(=O)Cc2ccccc2OC)s1 | 36.5% (inactive)
O=C(NCCCCc1ccccc1)C1CC(c2ccc([N+](=O)[O-])cc2)=NO1 (stereo not drawn) | 9.5% (inactive)
Cc1ccc(NC(=S)NC(=O)c2ccc(-c3ccccc3)cc2)c(C)c1 | 8.6% (inactive)
N#Cc1c(NC(=O)CSc2nc3ccccc3c(=O)n2Cc2ccco2)sc2c1CCCC2 | -5.2% (inactive)
COc1cc(OC)cc(C(=O)NCCSCc2ccco2)c1 | 35% (inactive)
CCOC(=O)C1=C(C)Nc2sc(C(=O)c3ccc(Br)cc3)c(N)c2C1c1ccc(C(=O)OC)cc1 (stereo not drawn) | 88.2% (active)
N#CC(=C1CCCC1)c1nc(-c2ccc(Cl)cc2)cs1 | 43.3% (inactive)
CC(=O)OCc1cc(=O)n(C)c(=O)n1C | 1.9% (inactive)
Cc1nn(CC(=O)Nc2nc3ccccc3s2)c(C)c1[N+](=O)[O-] | 52.2% (active)
